# FUS yeast rescue = qHTS for Suppressors of FUS Proteinopathy: Primary screen using FUS-linked yeast assay. 390,000 tested, 0.24% active. S. cerevisiae FUS-expressing, growth rescue, OD600, 24 h. AID 1347120, 2019. Potency, µM (highest dose often 76.6 µM), actives largely listed as activators; also: nearly all actives have a fitted effect of over 55% in size
#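 Read-out: OD at 600 nm after 24hr at 30C, reporting rescue of FUS-induced yeast toxicity. Cells at OD 0.005 in galactose (2%) minimal medium; compounds tested in a dilution series; CP55940 titration from 92uM final as control.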
# TDP43 rescue = qHTS of TDP-43 Inhibitors | 410,000 tested, 1.8% active | TDP-43 expressing yeast growth rescue, BacTiter-Glo, 24 h | AID 652104, 2013 | Potency, µM (top dose mostly 46.1 µM), hits mostly activators; also: nearly all actives have a fitted effect of over 50% in size
#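 Galactose-induced TDP-43 yeast, OD600=0.02, compound pinned; 24 hr, 30 deg C; BacTiter-Glo luminescence for growth. Inhibitors of TDP-43 toxicity read as activators.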
# aSyn yeast inh = qHTS of alpha-syn Inhibitors; Yeast expressing alpha-synuclein, growth rescue, BacTiter-Glo, 24 h; Potency, µM (titrated, usually from 46.1 µM), most hits filed as activators; 370,000 tested, 0.14% active; AID 652106, 2013; also: nearly all actives have a fitted effect of over 65% in size
#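 Readout is rescue of growth in alpha-synuclein-expressing yeast, so inhibitors of toxicity appear as activators. Growth after 24 hr at 30 deg C in galactose medium is quantified by luminescence.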
# Abeta yeast res = qHTS for compounds that reverse cellular toxicity of Amyloid beta (A-beta) peptide in yeast: Primary Screen; yeast expressing A-beta42, growth rescue, OD600, 48 h; response scale: 0% DMSO, 100% iron-clioquinol control; Potency, µM (titrated, usually from 46.1 µM), most hits filed as activators; 410,000 tested, 0.063% active; AID 1347071, 2019; also: nearly all actives have a fitted effect of over 55% in size
#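 Growth rescue measured by 600 nm absorbance after 48 h yeast culture at 30 C with compound. Values normalized between DMSO and an equimolar ferric chloride plus clioquinol control.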
# A number is an active result; 0 = inactive; ? = inconclusive; - = no result shown; [ ] = dose if it differs, or a comment. Compounds with a hit are over-represented: about 2.1% of the library has one in this group of screens. Calls follow the shape of the dose curve; as a rule, active = well fitted curve in the direction sought with a large enough effect; inconclusive = small, poorly fitted or top-dose-only effect, or another doubt; inactive = no such curve, though single readings can be large; an effect the other way counts as inactive or inconclusive.
SMILES,FUS yeast rescue,TDP43 rescue,aSyn yeast inh,Abeta yeast res
Cc1ccc(S(=O)(=O)N2[C@@H](c3ccc(F)cc3)C(C(=O)O)=CC[C@H]2c2ccc3c(c2)OCO3)cc1,0,18µM,0,0
CCC(C)Sc1ccc(-c2nc3ccccn3c2NCc2ccccc2)cc1OC (stereo not drawn),0,0,0,0
COCCCNC(=O)CSc1nc(-c2cccc(F)c2)[nH]c1-c1ccccc1,0,0,-,0
CC(C)c1ccc(CC(=O)N2CCC2(C)C(=O)Nc2cnc3ccccc3c2)cc1 (stereo not drawn),0,?,0,0
CC1(C(=O)Nc2ccc3c(c2)OCCO3)CCN1C(=O)C1(c2ccccc2)CC1 (stereo not drawn),0,12.6µM,0,0
O=C(NCCc1ccc(Cl)cc1)C(=O)NCC(c1cccs1)S(=O)(=O)c1ccccc1 (stereo not drawn),0,0,-,0
C[C@@H]1CCCCO[C@@H](CN(C)Cc2ccc(Cl)c(Cl)c2)[C@@H](C)CN([C@H](C)CO)C(=O)c2cc(NC(=O)Nc3ccccc3)ccc2O1,28µM,0,0,0
Cc1cccc(NC(=S)NCc2ccc3c(c2)OCO3)c1,0,18µM,0,0
CS(=O)(=O)c1ccccc1COC(=O)Nc1ccc(Cl)cc1,0,13µM,0,0
COc1ccc(Cl)cc1NC(=O)Cn1cc(C(=O)c2ccc(C)cc2)c(=O)c2ccc(C)nc21,0,0,-,0
CCc1ccc(NC(=O)CC2C(=O)N(c3cccc(C)c3)C(=O)N2Cc2cccs2)cc1 (stereo not drawn),?,0,-,0
Clc1cccc(OCc2nc(-c3ccncc3)no2)c1,0,11µM,0,0
O=C(COC(=O)c1cc(Cl)ccc1[N+](=O)[O-])Nc1cccc2ccccc12,-,20µM,0,0
N#C/C(=C\c1cccnc1)c1ccc([N+](=O)[O-])cc1,0,11.2µM,0,0
Cc1c(NC(=O)C(C)(C)Oc2ccc(Cl)cc2)cccc1-c1nc2ncccc2o1,?,?,-,0
COc1ccc(S(=O)(=O)N2CCCCCC2)c2ccccc12,0,-,-,-
O=C(NCC1CCCO1)c1ccccc1NS(=O)(=O)c1cc([N+](=O)[O-])ccc1Cl (stereo not drawn),-,0,22µM,0
COc1ccc(-c2csc(NC(=O)C3=COCCO3)n2)cc1OC,0,0,0,0
COc1cc(Cl)c(C)cc1NC(=O)c1cnn(-c2ccc(C)cc2)c1-n1cccc1,0,0,-,0
CCN(C(=O)C(NS(=O)(=O)c1ccc(Br)s1)c1ccccc1)c1ccc(C)c(C)c1 (stereo not drawn),0,0,-,0
COc1ccc(/C=C/C(=O)N2CCN(S(=O)(=O)c3ccccc3Br)CC2)cc1OC,?,22.4µM,?,0
COc1ccc(CCNc2cc(C)nc3c(-c4ccccc4)cnn23)cc1OC,?,0,0,0
Cc1cccc(Cn2c(=O)n3nc(-c4ccccc4)nc3c3ccccc32)c1,0,?,-,0
CCCCCOc1c(Cl)cc(C(=O)N(Cc2ccc(C)o2)C2CCS(=O)(=O)C2)cc1Cl (stereo not drawn),35µM,0,-,0
O=C1c2ccccc2C2(c3ccccc3)N1CCN2C(=O)C(Cl)(Cl)Cl (stereo not drawn),0,12.6µM,0,0
SMILES,FUS yeast rescue,TDP43 rescue,aSyn yeast inh,Abeta yeast res
C[C@@]12C(=O)Nc3ccc(F)cc3C(=O)N1[C@H]1c3cc(Cl)ccc3OC[C@@H]1[C@@H]2c1ccccc1,0,17.8µM,0,0
N/C(=N\OC(=O)CC1CCCCC1)c1cccc([N+](=O)[O-])c1,0,?,0,0
COc1ccc(OCC(=O)O/N=C(\N)c2ccc(OC)cc2)cc1,0,0,0,0
Fc1ccc(Sc2nc(-c3ccccc3)nnc2C(F)(F)F)cc1,0,0,0,0
Cc1cc(C(=O)NCc2ccc3c(c2)OCO3)ccc1[N+](=O)[O-],0,17.8µM,0,?
COc1ccc(S(=O)(=O)Nc2ccc3ccccc3c2)cc1C,0,?,22µM,0
COc1ccc(NC(=O)c2cccc3c(-c4cnn(C)c4)coc23)cc1,0,13µM,0,0
CCCc1cc(C(=O)NNC(=S)Nc2cccc(C)c2)cs1,-,8.91µM,0,0
Cc1ccc(-n2nc(C)c3c(C(F)(F)F)cc(-c4cccnc4)nc32)cc1C,0,0,-,0
O=C(COc1ccccc1)N1CCN(c2ncccn2)CC1,0,0,0,0
COc1ccc(CNC(=O)CCSCc2ccccc2C)cc1,0,7.1µM,0,0
O=C(NCc1cccs1)c1cccnc1Cl,0,0,0,0
O=C(Nc1cccc(OC(F)(F)F)c1)c1cccc2c(-c3cccnc3)coc12,?,32µM,0,0
CCOC(=O)c1sc(N2C(=O)C(O)=C(C(=O)c3ccco3)C2c2ccco2)nc1C (stereo not drawn),28.2µM,0,0,0
CC1Oc2ccccc2N(CC(=O)c2cccc(Cl)c2)C1=O (stereo not drawn),0,16µM,0,0
O=C(COc1ccc(Cl)cc1)NCCSCc1ccccc1Cl,0,25µM,0,0
CC(C)(C)NC(=O)C[n+]1ccc(C(N)=O)cc1,0,0,35µM,0
c1ccc2sc(NCC3CCCO3)nc2c1 (stereo not drawn),0,0[0.397 µM],0,0
O=C(Cc1cccs1)NNC(=S)NC(=O)c1ccco1,0,?,?,10µM
CCc1ccccc1S(=O)(=O)Cc1ccc(C(=O)NCc2ccc(Cl)cc2)o1,0,35.5µM,-,0
CCCCNC(=O)Cn1ncc2c(C)n(Cc3cccc(Cl)c3)c(C)c2c1=O,0,0,-,0
O=C(Cc1ccc(-c2ccccc2)cc1)NO,-,-,0,-
CCCCNC(=S)N1CCC(Cc2ccccc2)CC1,0,0,0,18µM
COc1ccc(N2CCN(CCCNC(=O)CCc3cccc(F)c3)CC2)cc1,0,-,-,-
O=C(NCc1ccccc1)C(c1ccc(C(F)(F)F)cc1)n1c(=O)c(-c2cc3ccccc3[nH]2)nc2ccccc21 (stereo not drawn),?,0,7.08µM,?
SMILES,FUS yeast rescue,TDP43 rescue,aSyn yeast inh,Abeta yeast res
O=C(/C=C/c1cn(-c2ccccc2)nc1-c1cccnc1)c1ccco1,0,13µM,0,0
Cc1ccc(C2=CC(c3ccc(C)cc3)n3ncnc3N2)cc1 (stereo not drawn),0,16µM,?,?
COc1cccc(CC2CC(=O)N(CCc3ccc4c(c3)OCO4)C2=O)c1 (stereo not drawn),0,20µM,0,0
NNC(=O)c1ccc(COc2ccc3c(c2)CCC3)cc1,?,0,0,0
Cc1cc(C)c2c(CC(=O)Nc3ccccc3C(F)(F)F)coc2c1,0,0,-,0
O=C1/C(=C\c2ccc([N+](=O)[O-])cc2)CCc2ccccc21,0,?,0,0
c1ccc(OCCCc2nc(-c3cccnc3)no2)cc1,0,0,0,0
CC(C)c1ccc(OCC(=O)NNC(=S)NC(=O)c2ccco2)c(Br)c1,0,10µM,0,0
CN(CC(=O)Nc1cccc(F)c1)C(=O)c1sccc1-c1ccccc1,0,0,0,0
Cc1ccc(CN2CCCCC(NC(=O)c3ccc(Br)cc3)C2=O)cc1 (stereo not drawn),0,-,-,-
COCCN1C(=O)C(=O)/C(=C(/O)c2ccc(S(=O)(=O)N3CCOCC3)cc2)C1c1cccc(OC)c1 (stereo not drawn),5µM,0,0,0
CCOc1ccccc1CNC(=O)c1ccc2nc(CCc3ccccc3)oc2c1,0,0,-,0
Cc1ccc2onc(CNC(=O)Nc3ccccc3C#N)c2c1,0,0,-,0

# High-throughput results deposited in PubChem by National Center for Advancing Translational Sciences (NCATS).
